Pf Dd2 inh – qHTS Primary assay for Inhibitors of Plasmodium falciparum Dd2 growth in vitro | P. falciparum Dd2 growth, SYBR Green, 72 h | Potency, µM (doses to about 28.9 µM), usual class: inhibitors | actives 4.3% (n = 120,000) | AID 1347417, 2020; active = well fitted inhibition curve with a large enough effect; also: nearly all actives have a fitted effect of over 65% in size
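Readout: SYBR Green fluorescence, 485 nm excitation, 535 nm emission, after ~16 h lysis at 37C. Before that, Dd2-infected red cells (2.5% hematocrit) grew 72 h with compound, 29 uM top final concentration.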
Numbers stand for hits; . = inactive; [ ] = another dose, or the depositor's remark. The entries come from a sample that favours hits as a whole.

SMILES	Pf Dd2 inh
Cc1cccc(CNC(=O)C2c3ccccc3CC(=O)N2C(C)C)c1 (stereo unspecified)	.
CC(=O)Nc1cccc(-c2cc(-c3ccncc3)c3cncn3c2)c1	.
CCOc1ccc(CNC(=O)c2cc(=O)[nH]c3ccc(S(=O)(=O)N4CCCC4)cc23)cc1	.
COc1ccc(C(=O)N2CCCC(Cc3ncc(C)n3Cc3ccc(F)cc3)C2)cn1 (stereo unspecified)	.
O=[N+]([O-])c1ccccc1CN1C[C@H](O)C[C@H]1c1nc(Cc2ccc(F)cc2Cl)no1	.
O=c1c2oc3ccccc3c2n(Cc2ccccc2F)c(=O)n1Cc1ccc2c(c1)OCO2	.
CSc1ccc(C2c3[nH]c4ccccc4c3CCN2C(=O)CCc2ccccc2)cc1 (stereo unspecified)	.
COc1ccccc1-c1nc(C(=O)N(C)C)n2ccncc12	.
O=C(Nc1ccc(F)cc1)Nc1cccc(-c2ccc(N3CCOCC3)nn2)c1	.
COc1ccccc1NC(=O)NCCCN1CCN(c2ccc(F)cc2)CC1	.
Cc1ccc(C2Cn3nnc(-c4noc(-c5ccoc5)n4)c3CO2)cc1 (stereo unspecified)	.
CC(=O)N1CCc2nc(C(C)C)nc(-c3ccc(O)cc3)c2CC1	.
Cc1nc(N2CCC(NC(=O)c3ccco3)CC2)cc(C(F)(F)F)n1	.
COc1ccccc1Cc1nc2ccccc2nc1SCC(=O)NCc1ccccc1Cl	0.89µM
Cc1cccc(CNc2ccc3nnc(C)n3n2)c1	.
Cc1nnn2c(C(=O)N3CCOCC3)cccc12	.
Cc1ncoc1C(=O)N1CCC[C@H](n2c(=O)n(C)c3cccnc32)C1	.
CCOCc1cc(CN2CCN(c3cccc(C(F)(F)F)c3)CC2)c(O)c2ncccc12	2.8µM
O=C(CCC[C@@H]1[C@H]2CCCN3CCC[C@@H](CN1Cc1cccnc1)[C@@H]23)Nc1cccnc1	.
O=C(O)c1cccc(CC2CCN(C(=O)C3CCC(O)CC3)C2)c1 (stereo unspecified)	.
O=C(C1CCN(S(=O)(=O)c2cccc3nonc23)CC1)N1CCN(c2ccccc2)CC1	.
O=C(NC[C@H]1COCc2nc3ccccc3n21)c1cccnc1	.
CCCCNC(=O)c1nnn2c1COC(c1ccc(C)cc1)C2 (stereo unspecified)	.
NC1(Cc2cc(CN3CCN(c4ccccc4)CC3)on2)COC1	.
COCCOCC(=O)N1CCC(C(=O)N2CCCCCCNC(=O)CC2)CC1	.
SMILES	Pf Dd2 inh
COc1cccc(CN2C(=O)OC3(CCN(C(C)=O)CC3)C2(C)c2cccnc2)c1 (stereo unspecified)	.
Cc1ccc(C)c(NC(=O)Cn2cc(C(=O)c3ccc(Cl)cc3)c(=O)c3ccc(C)nc32)c1	.
Cc1cc(C(=O)N2CCC3(COc4ncccc4S(=O)(=O)N3)C2)no1 (stereo unspecified)	.
Cc1ccc(C(=O)N2CCc3sc(C(=O)NC(C)c4ccccc4)cc3C2)cc1 (stereo unspecified)	7.08µM
O=C(NCc1noc(Cc2cccs2)n1)C1NCCc2[nH]cnc21 (stereo unspecified)	.
O=C(NCc1cccc(Br)c1)C1CCN(c2cnc3nccnc3c2)CC1	.
CCC(CC)C(=O)NC[C@@H]1C=C(C)[C@H](Cc2nc3ccc(C(=O)OC)cc3[nH]2)C[C@H]1C(C)C	.
CN1CC2(CCN(c3nccc(N)n3)CC2)CC1C(=O)O (stereo unspecified)	.
Cc1ccc(-n2nc(-c3c(C)nc4scc(CC(=O)NC(C)c5ccccc5)n4c3=O)cc2C)cc1 (stereo unspecified)	.
O=C(Cc1c[nH]c(=O)[nH]c1=O)NC(c1cnc2ccccc2c1)C1CC(O)C1 (stereo unspecified)	.
CC(C)NC(=O)c1nc(-c2ccc(Cl)cc2Cl)c2cnccn12	3.55µM
COC(=O)c1ccc(CSc2nc3c([nH]c4ccccc43)c(=O)n2-c2ccc(OC)cc2)o1	.
Cc1c(C(=O)NC[C@H]2C[C@@H]3C=C[C@H]2C3)sc2ncnc(NCCc3ccccn3)c12	.
COc1ccc(S(=O)(=O)Nc2ccc(C)n(CC(=O)NCc3ccco3)c2=O)cc1	.
Cc1ccc(CN2C(=O)NC3(CCCN(C(=O)c4ccc(F)c(Cl)c4)C3)C2=O)cc1 (stereo unspecified)	7.08µM
CCOc1ccc(C2c3[nH]c4ccccc4c3CCN2C(=O)CSCc2ccc(F)cc2)cc1 (stereo unspecified)	11µM
CC1(COc2ccc3[nH]ccc3c2)COc2ccc(C(=O)N3CC(O)C3)cc2N1 (stereo unspecified)	.
O=C(NCC1CCN(Cc2ccccn2)C1)Nc1ccccc1Cl (stereo unspecified)	.
CCCC1=Nc2cc(C(=O)NCc3ccccc3)ccc2Sc2ccccc21	11µM
COc1cccc(N2CCN(c3nc4ccc(C(=O)c5ccccc5)cc4n4c(C)nnc34)CC2)c1	6.31µM
Cn1nc(C2CCN(C(=O)CCC3CCCC3)CC2)c2c1CCOC2	.[5.79 µM]
CC(C)C1=NOC2(CCCN(C(=O)c3ccccc3)C2)C1 (stereo unspecified)	.
COc1ccc(CNC(=O)C[C@@H]2C[C@@H](C(C)C)[C@H](CC#N)C=C2C)cc1	.
Cc1ccc(C)c(-c2cc3c(=O)n(CCNC(=O)c4ccc5c(c4)OCO5)ccn3n2)c1	.
NC(=O)c1cccc(-c2cc(-c3cccnc3)c3cncn3c2)c1	.
SMILES	Pf Dd2 inh
O=C(Nc1ccc(F)c(F)c1)C1CCCN(S(=O)(=O)c2cccc3nonc23)C1 (stereo unspecified)	.
COc1ccc(C(=O)NC2CCN(c3cc(-c4ccc(Cl)cc4)[nH]n3)C2)cc1 (stereo unspecified)	8.9µM
Cc1ccc(S(=O)(=O)NC[C@H]2O[C@@H](CC(=O)NCCN3CCOCC3)[C@H](O)[C@@H]2O)cc1	.
C#CCN(C)C(=O)C[C@@H]1c2nc(-c3cccnc3)sc2C[C@@H]2[C@](C)(CO)[C@H](O)CC[C@]21C	.
Cn1nc2n(c1=O)CCN(C(=O)CCCc1nc3ccccc3s1)CC2	.
CCN1c2cc(C(=O)NC3CCCCC3)ccc2C(=O)N2CCCCCC21 (stereo unspecified)	.
COc1ccc(Nc2c(-c3ccc(N4CCOCC4)cc3)nc3ncccn23)cc1OC	.
COc1ccc(-c2cn3c(n2)sc2cc(C(=O)NCCCN4CCCCC4)ccc23)cc1	1.1µM
CCNC(=O)c1ccc(CC2CCN(C(C)=O)CC2)cc1	.
CCc1ccc(-c2cn3c(n2)sc2cc(C(=O)NCCCc4ccccc4)ccc23)cc1	.
Cc1cc(C)n(CCC(=O)N2CCC(Cc3nc(-c4ccccc4)n[nH]3)CC2)n1	.
O=C(CSc1nc2c([nH]c3ccccc32)c(=O)n1-c1ccccc1F)Nc1ccccc1C(F)(F)F	10µM
COc1ccc(NC(=O)c2cc3c(N4CCSCC4)nc(C)cn3n2)cc1F	.
CC1=C[C@@H](CN2CCC(C(N)=O)CC2)[C@H](C(C)C)C[C@H]1Cc1nnc(C)o1	.
Cc1ccc(Cn2cc(S(=O)(=O)c3cccc(Cl)c3)c(=O)c3cc(F)c(N4CCOCC4)cc32)cc1	.
O=C1CCC2(CCN(c3ncc(F)cn3)CC2)CN1CC1CCCO1 (stereo unspecified)	.
CCOc1ccccc1NC(=O)c1c(NCc2sccc2C)sc2c1CCCCC2	13µM
CCS(=O)(=O)c1ccc2oc([C@H]3CCN(Cc4cccc(Cl)c4)C3)nc2c1	.
COc1cccc(CN2CCC(Oc3ccc(C(=O)NC4CCCC4)cc3Cl)CC2)c1	11.2µM
c1ccc(CN2CCC(Oc3nccnc3N3CCc4ccccc43)C2)nc1 (stereo unspecified)	4µM
COc1cccc(CN(C)C(C)c2cccs2)c1 (stereo unspecified)	.
COCCC(=O)NC[C@@H]1C=C(C)[C@H](CC(=O)N(C)Cc2cccnc2)C[C@H]1C(C)C	.
O=C(c1cccs1)N1CC(Oc2cccc(-c3nc(-c4ccccc4)no3)c2)C1	.[5.79 µM]
O=C(NCc1cccnc1)c1nc(-c2ccc(F)cc2)c2ccccn12	.
CCc1ccc(CNC(=O)c2ccc3c(c2)nc2n3CCC(C)C2)cc1 (stereo unspecified)	.
CC1=C[C@@H](CNS(=O)(=O)c2ccc(C)cc2)[C@H](C(C)C)C[C@H]1CC(=O)N(C)Cc1cccnc1	12.6µM
CN(C)C(=O)C1CCc2nnc(C(C)(C)C)n21 (stereo unspecified)	.

Screens: PubChem, National Center for Advancing Translational Sciences (NCATS)
